In ChEMBL document CHEMBL1157539, “Thousands of chemical starting points for antimalarial lead identification” (Nature, 2010):
Over roughly 13,000 compounds, “IFI” has its median near 4; the highest 2% begin near 17. The sample as a whole holds a higher share of the highest values than the screen did.

assay: GSK_TCMDC: Inhibition Frequency Index (IFI). The number of non-kinase HTS assays where a compound showed > 50 % inhibition, expressed as a percentage of the number of such assays in which the compound was tested; type: functional

Row | SMILES | IFI [%]
1 | CC(CNC(=N)c1cccc(C(=N)NCC(C)Oc2cccc(C3CCCCC3)c2)n1)Oc1cccc(C2CCCCC2)c1 (stereo not drawn) | 17.7
2 | C[C@H](Cc1ccc(S(=O)(=O)c2ccc(C[C@@H](C)NC[C@H](O)c3cccc(Cl)c3)cc2)cc1)NC[C@H](O)c1cccc(Cl)c1 | 22.7
3 | O=C(Nc1ccc2c(c1)CCNCC2)c1ccc(-c2ccc(Cl)cc2)cc1 | 9.66
4 | COc1cc2nc(NCCn3cccn3)nc(NCCc3ccccc3)c2cc1OC | 4.23
5 | NC1=NC2(CCCCC2)N(OCCCCCCN2C(=O)c3ccccc3C2=O)C(N)=N1 | 1.43
6 | CCCc1cc(=O)[nH]c(-n2nc(C)cc2NC(=O)C(CC)c2ccccc2)n1 (stereo not drawn) | 18.5
7 | COc1cccc(OC)c1CN1CCC(N(C)CCCCCCCCCN2CCC(OC(=O)Nc3ccccc3-c3ccccc3)CC2)CC1 | 17.3
8 | O=C(N[C@H]1CCN(CCc2ccc(O[C@H]3CCNC3)c(F)c2)C1)c1ccc(Cl)c(Cl)c1 | 6
9 | O=C(NC1CCC(CCN2CCc3ccc(-c4cnccn4)cc3CC2)CC1)c1cccc(-n2cccn2)c1 (stereo not drawn) | 5.3
10 | O=C(NC(Nc1ccc([N+](=O)[O-])cc1)C(Cl)(Cl)Cl)c1cccc(Cl)c1 (stereo not drawn) | 13.9
11 | CCn1c(-c2nonc2N)nc2c(-c3cccc(Cl)c3)ncc(OCCCNCc3cnc(C)nc3N)c21 | 7.62
12 | O=[N+]([O-])c1ccc2nccnc2c1 | 1.44
13 | COc1ccc(CNC(=O)Nc2cc3cc(-c4ccc(CN5CCCC5)cc4)ccc3n3c(C)nnc23)cc1 | 13.5
14 | CCn1c(-c2nonc2N)nc2c(-c3cccc(NC(=O)Nc4ccc(Cl)cc4)c3)ncc(OCCCN)c21 | 19.3
15 | CC(=O)Nc1ccc(CN2CCC(NC(=O)c3ccc(-c4cccc(C(F)(F)F)c4)s3)CC2)cc1 | 10.3
16 | COc1ccc2c(OC)cccc2c1CNCCCCCCNCc1c(OC)ccc2c(OC)cccc12 | 13.7
17 | COc1cc2ccccc2c(OC)c1CNCCCCCCNCc1c(OC)cc2ccccc2c1OC | 12.9
18 | NCCCOc1cnc(-c2ccccc2)c2nc(-c3nonc3N)n(CCc3ccccc3)c12 | 18.8
19 | COc1ccc(CCN(C)CCCN2CCC(NC(=O)c3cccc4c(=O)c5ccccc5[nH]c34)CC2)cc1OC | 5.76
20 | CC1(C)NC(N)=NC(=N)N1OCCSCc1cc(Cl)sc1Cl | 4.93
21 | CC(C)(C)NS(=O)(=O)c1cc(C(=O)N2CCC(CCN3CCC(C(=O)c4ccc(F)cc4)CC3)(c3cccc(F)c3)CC2)c(Cl)cc1F | 3.55
22 | CC(C)COc1ccc(Cl)cc1Cc1nc(-c2nc3ccc(CN4CCCCC4)cc3[nH]2)co1 | 18.3

Row | SMILES | IFI [%]
23 | COc1ccc(NC(=O)CCNc2cc(C)nc(NCCc3ccc(F)cc3)n2)cc1 | 4.88
24 | Oc1ccc(CCNCCCCNCCc2ccc(Cl)cc2)cc1O | 6.12
25 | O=C1CCCN1CCCNCc1cccc(-c2cccc(-c3nc4cc(F)ccc4[nH]3)c2)c1 | 4.85
26 | CCn1c(-c2nonc2N)nc2c(-c3cccc(NC(=O)Nc4ccc5c(c4)CCC5)c3)ncc(OCCCN)c21 | 14.8
27 | NC1=NC2(CCCCC2)N(OCCCCCCc2ccccc2)C(N)=N1 | 23.9
28 | CC(C)c1ccc(S(=O)(=O)Nc2cccc(CCN3CCC(N4CCCCC4)CC3)c2)cc1 | 9.52
29 | CC(C)(C)c1ccc(CN2CCC(NC(=O)c3ccc(-c4cccc(C(F)(F)F)c4)s3)CC2)cc1 | 13
30 | NS(=O)(=O)c1ccc(Nc2nccc(-c3c(-c4cccc(NC(=O)c5c(F)cccc5F)c4)nn4ccccc34)n2)cc1 | 7.96
31 | CC(C)(C)c1cc([N+](=O)[O-])cc(C(=O)Nc2ccccc2C(F)(F)F)c1O | 22.7
32 | COc1cccc(NC(=O)Nc2ccc(Nc3nc(C)cc(N4CCCC4)n3)cc2)c1 | 17.3
33 | CCN(CC)C(C)(C)CN(Cc1ccc(-c2ccc(C(F)(F)F)cc2)cc1)C(=O)Cn1c(CCc2cccc(F)c2F)nc(=O)c2ccccc21 | 6.94
34 | CC1(C)C(=O)N=C2C1=C(O)C(=O)c1ccccc12 | 17.2
35 | CC(C)C[C@H](NC(=O)c1cc2ccccc2s1)C(=O)N[C@H]1CCN(Cc2ccc(OC3CCN(C)C3)c(Cl)c2)C1 (stereo partly drawn) | 6.67
36 | O=C(c1cc(C(=O)NC2CCCCC2)c(=O)n(C2CCCCC2)c1)c1cc(F)ccc1O | 19.4
37 | NC(=O)C1CCN(Cc2ccc(-c3cccc(-c4nc5cc(F)ccc5[nH]4)c3)cc2)CC1 | 0
38 | CN1CCN(c2nsc3ccc(-c4ccc(OCCN5CCCC5)cc4)cc23)CC1 | 12.2
39 | c1ccc2c(NCCCCCCCNc3ccnc4ccccc34)ccnc2c1 | 11.3
40 | CCC1CN2CCc3c([nH]c4ccccc34)[C@@H]2C[C@@H]1CC1NCCc2cc(OC)c(OC)cc21 (stereo partly drawn) | 8.33
41 | CC(C)C[C@H](NC(=O)c1cc2ccccc2s1)C(=O)N[C@H]1CCN(Cc2ccc(OCCCN(C)C)c(Cl)c2)C1 | 17.2
42 | FC(F)(F)c1ccc2[nH]c(-c3ccc(-c4cccc(CNCC5CCCO5)c4)s3)nc2c1 (stereo not drawn) | 7.92
43 | Cc1cc(-c2cccc(CNCc3ccc(F)cc3)c2)ccc1S(=O)(=O)NCCN1CCCC1 | 12.9
44 | COc1ccc2nc3cc(Cl)ccc3c(Nc3ccc(O)c(CNC(C)C)c3)c2c1 | 7.64

Row | SMILES | IFI [%]
45 | CC(C)COc1ccc(Cl)cc1Cc1nc(-c2nc3ccc(CN4CCN(C)CC4)cc3[nH]2)co1 | 5.81
46 | Cc1[nH]c(C)c(-c2ccc(-c3ccc(Cl)cc3)nc2)c(=O)c1Cl | 0.92
47 | CCNC(C)(C)CN(Cc1ccc(-c2ccc(C(F)(F)F)cc2)cc1)C(=O)Cn1c(CCc2cccc(F)c2F)nc(=O)c2ccccc21 | 6.94
48 | CC(C)Cc1cn(-c2nc(C(=N)N)cs2)c2cc(Cl)ccc12 | 23.9
49 | Cc1cccc(Nc2nccc(Nc3cccc(C(=O)NCCN4CCOCC4)c3)n2)c1 | 0
50 | CN(C)CCC(O)C=C(c1ccc(Cl)cc1)c1ccc(Cl)cc1 (stereo not drawn) | 4.69
51 | N#Cc1ccc(N2CCN(Cc3cccc(-c4cccc(-c5nc6cc(C(F)(F)F)ccc6[nH]5)c4)c3)CC2)nc1 | 1.92
52 | CCOC(=O)C(NC(=O)c1ccc([N+](=O)[O-])o1)C(C)C (stereo not drawn) | 1.41
53 | Cc1ccoc1C(=O)Nc1cccc(-c2cccc(-c3nc4cc(C(F)(F)F)ccc4[nH]3)c2)c1 | 6.48
54 | OC(CNc1ccnc(Nc2cccc(CCN3CCOCC3)c2)n1)c1ccccc1 (stereo not drawn) | 9.28
55 | O=C(Nc1ccc(Br)cc1)c1cc(Br)ccc1NS(=O)(=O)c1cc(C(F)(F)F)cc(C(F)(F)F)c1 | 19.9
56 | O=C(NCCCCN1CCC(c2ccc3ccccc3c2O)CC1)c1ccc(-c2ccc(Cl)cc2)cc1 | 15.1
57 | NC(=O)c1cccc(C(=O)Nc2cccc(-c3ccc(-c4nc5cc(C(F)(F)F)ccc5[nH]4)cc3)c2)c1 | 6.67
58 | CN(C)Cc1cccc(-c2ccc3ccnc(N)c3c2)c1 | 4.42
59 | CN(C)c1ccc(CN2CCC(CNC(=O)c3cc(-c4cccc(F)c4)cs3)C2)cc1 (stereo not drawn) | 6.12
60 | COc1cccc(CCNc2nc(NCc3ccccc3)c3cc(OC)c(OC)cc3n2)c1 | 5.93
61 | O=C(Nc1ccc(C(F)(F)F)cc1)N[C@H]1CCN(CCCCCNC(=O)C2CC2c2ccc(Cl)c(Cl)c2)C1 (stereo partly drawn) | 16.8
62 | CN(C)Cc1ccc(-c2cc3c(-c4ccc(CN(C)C)cc4)ccnc3[nH]2)cc1 | 0
63 | O=S(=O)(Nc1cccc(CCN2CCCCC2CCN2CCCC2)c1)c1ccc(-c2ccccc2)cc1 (stereo not drawn) | 14.5
64 | Cc1cccc2nc(-c3ccc(-c4ccc(NC(=O)Nc5ccc(Cl)cc5)cc4)cc3)[nH]c12 | 4
65 | C[C@H]1CN(Cc2cccc(-c3cc(CNC(=O)c4cccc(C(=O)c5ccc(Cl)c(Cl)c5)c4)ccc3F)c2)CCN1 | 18.6
66 | C=CCn1ccc2c3c(N)nc(N)nc3ccc21 | 6.4

Row | SMILES | IFI [%]
67 | O=C(Nc1cccc([N+](=O)[O-])c1)Nc1cccc(C(F)(F)F)c1 | 12.4
68 | CN1CCC(NCc2cccc(-c3nn(C)c4nc(NC5CCCC5)ncc34)c2)CC1 | 9.09
69 | CS(=O)(=O)c1cccc2sc(N3CCN(C(=O)c4ccc([N+](=O)[O-])o4)CC3)nc12 | 4
70 | CC(C)Cc1cn(-c2nc(-c3nc4ccccc4[nH]3)cs2)c2ccncc12 | 4.94
71 | O=C(NC(Nc1ccc([N+](=O)[O-])cc1)C(Cl)(Cl)Cl)c1ccc(Cl)cc1 (stereo not drawn) | 19.9
72 | CC(=NNC(=N)N)c1ccc2c(c1)Cc1ccccc1-2 | 7.19
73 | CCCOc1c(CCNCCCCNCCc2ccc3ccccc3c2OCCC)ccc2ccccc12 | 14.7
74 | OCC1CCN(Cc2ccc(-c3ccc(-c4nc5cc(F)ccc5[nH]4)cc3)cc2)CC1 | 2.94
75 | C=CCOC(=O)N1CCC(CNCc2cccc(-c3ccc(-c4nc5cccc(C)c5[nH]4)s3)c2)C1 (stereo not drawn) | 3.81
76 | CCCCOc1c(CCNCCCCNCCc2cc(F)c3ccccc3c2OCCCC)cc(F)c2ccccc12 | 19.6
77 | Cc1ccc(Nc2nccc(Nc3ccc4c(c3)nc(Nc3cc(C(C)(C)C)on3)n4C)n2)cc1S(C)(=O)=O | 7.63
78 | Cc1cc(N2CCCC2)nc(Nc2ccc(NC(=O)COc3ccccc3)cc2)n1 | 22.2
79 | Cc1cccc2nc(-c3ccc(-c4ccc(NC(=O)C5CCN(C)CC5)cc4)cc3)[nH]c12 | 4.24
80 | COc1ccc2c(NN=Cc3ccc(Cl)cc3)ccnc2c1 | 2.26
81 | Cc1ccc2c(=NN=Cc3cccc(F)c3)cc(C)[nH]c2c1 | 5.15
82 | COc1cccc(OC)c1CN1CCC(N(C)CCCCCCCCN2CCC(OC(=O)Nc3ccccc3-c3ccccc3)CC2)CC1 | 13.1
83 | O=C(Nc1ccc(-c2nc3ccccc3[nH]2)cc1)c1ccc(N2CCCC2)c([N+](=O)[O-])c1 | 0.99
84 | CC(C)(C)c1cc(Cl)cc(C(=O)Nc2cc([N+](=O)[O-])ccc2Cl)c1O | 13.7
85 | COc1ccc2ccccc2c1CNCCCCCCNCc1c(OC)ccc2ccccc12 | 9.93
86 | CC(C)COc1ccc(Cl)cc1Cc1ccc(-c2nc3cc(CCN(C)C)ccc3[nH]2)o1 | 16
87 | Cc1ccc(C)c(NC(=O)CC2C(=O)N(c3ccccc3)C(=S)N2Cc2ccco2)c1 (stereo not drawn) | 0.76
88 | O=C(Nc1cc(C(F)(F)F)cc(C(F)(F)F)c1)c1cc(C(F)(F)F)cc(C(F)(F)F)c1 | 3.65
